Source: PubChem BioAssay AID488969 (Vanderbilt High Throughput Screening Facility, 2010)
In all, about 110,000 compounds were measured (“z-score”: median about -0.1, highest 2% from about 2 on). Shown is part of a subset that was picked to be rich in the highest values. Activity calls are given as the source filed them.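 How the source made its calls: active means z-score in the third read window above 3 or below -3; inactive means the rest.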

Biological target: Metabotropic glutamate receptor 8 (Rattus norvegicus) (UniProt P70579)
Sequence (P70579 whole entry, looked up): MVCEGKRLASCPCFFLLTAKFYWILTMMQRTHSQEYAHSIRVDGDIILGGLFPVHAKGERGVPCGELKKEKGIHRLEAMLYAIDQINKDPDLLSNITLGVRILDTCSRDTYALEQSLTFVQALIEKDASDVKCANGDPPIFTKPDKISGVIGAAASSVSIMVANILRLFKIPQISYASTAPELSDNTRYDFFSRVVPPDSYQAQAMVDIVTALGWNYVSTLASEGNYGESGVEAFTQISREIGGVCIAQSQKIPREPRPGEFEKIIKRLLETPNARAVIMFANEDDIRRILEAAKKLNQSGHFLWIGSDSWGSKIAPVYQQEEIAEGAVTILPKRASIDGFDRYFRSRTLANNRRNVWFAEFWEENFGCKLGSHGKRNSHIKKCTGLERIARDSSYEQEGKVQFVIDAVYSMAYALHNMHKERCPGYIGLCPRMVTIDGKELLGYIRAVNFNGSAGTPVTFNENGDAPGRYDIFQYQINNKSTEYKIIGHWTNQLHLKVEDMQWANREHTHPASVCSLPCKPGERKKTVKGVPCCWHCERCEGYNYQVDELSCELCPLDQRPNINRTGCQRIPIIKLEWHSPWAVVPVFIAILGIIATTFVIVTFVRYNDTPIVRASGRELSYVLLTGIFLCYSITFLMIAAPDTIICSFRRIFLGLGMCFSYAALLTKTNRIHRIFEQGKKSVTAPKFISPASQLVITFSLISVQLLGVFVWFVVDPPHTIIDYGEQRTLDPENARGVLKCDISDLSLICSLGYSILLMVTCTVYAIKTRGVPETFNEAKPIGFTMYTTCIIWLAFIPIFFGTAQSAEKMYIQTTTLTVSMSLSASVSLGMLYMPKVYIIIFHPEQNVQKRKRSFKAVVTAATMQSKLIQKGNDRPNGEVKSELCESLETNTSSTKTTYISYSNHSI
Assay: rat mGluR8 modulators via GIRK flux, primary screen, cell-based, thallium flux, HTS (AID 488969)
Details: HEK293 rat mGluR8, GIRK (G protein-gated inwardly rectifying potassium channel) thallium flux, FluoZin2; at 10 µM; stronger effect = higher value; submaximal glutamate (EC20) added with thallium

Structure (SMILES) | z-score
Oc1c(/C=N/c2ncn[nH]2)ccc2ccccc12 | 0.0888
O=C(Cc1csc(Nc2nc(=S)[nH]c3ccccc23)n1)NCc1ccc(Cl)cc1 | 7.05 (active)
Cn1c(N)c(C(=O)CCl)c(=O)n(C)c1=O | 0.0911
O=C(N/N=C/c1ccc(Sc2ccccn2)o1)c1cc2ccccc2cc1O | 6.43 (active)
O=C(Nc1ccc2oc(-c3ccccc3)nc2c1)C1CCCO1 (configuration not stated) | -0.123
COC(=O)c1ccccc1NC(=S)NC(=O)C1CC1 | -0.189
Nc1nc(SCc2ccccc2)[nH]c(=O)c1-c1ccccc1 | -0.741
CCOc1ccc2c(c1)c(N=Nc1cccc(C(=O)O)c1)c(O)n2C | -0.0674
COc1cccc(CNCCc2c[nH]c3ccccc23)c1OCc1ccc(F)cc1 | 2.04
Cc1ccc(C)c2[nH]c(=O)c(CN(CCN3CCCC3)C(=O)Nc3ccc(F)cc3)cc12 | 0.644
Clc1ccccc1CN(Cc1ccccc1)C(c1cccs1)c1nnnn1C1CCCC1 (configuration not stated) | -0.135
Cc1csc(SCC(=O)Nc2ncc(Cl)c(C)c2Cl)n1 | 0.185
COCCNC(=O)c1cc(-c2ccc3c(c2)OCO3)on1 | 0.152
Cc1snc(SCC(=O)N/N=C(\N)COc2ccc(F)cc2)c1C#N | 0.165
Cc1cccc(CN2C(=O)N/C(=C/c3ccc(C)s3)C2=O)c1 | -0.147
COc1ccc(CCC(=O)NCc2cnn(C)c2)cc1 | 3.37 (active)
CCOc1ccc(NC(=O)CSc2nnc(CCNC(=O)c3ccc(OC)cc3)n2CC)cc1 | -0.0739
CC1(C(=O)N2CC3(CC(c4ccccc4)=NO3)C[C@H]2C(=O)NCC(N)=O)CC1 (some centres not stated) | -0.0396
COCc1nnc(NC(=O)C(C)C)s1 | 3.48 (active)
CCCc1cc(-c2n[nH]c(=S)n2Cc2ccccc2)cs1 | 4.6 (active)
FC(F)(F)c1cccc(NC(=S)NCc2ccccn2)c1 | 0.164

Structure (SMILES) | z-score
O=C(CN1CCN(c2cccc(C(F)(F)F)c2)CC1)Nc1cccc(C(F)(F)F)c1 | 1
Cc1occc1C(=O)Nc1ccc2ccccc2c1 | 2.19
O=C(CSc1cccc2cccnc12)OCC(=O)c1ccccc1 | 0.45
O=C(NCCCN1CCN(c2ccccc2)CC1)Nc1ccccc1C(F)(F)F | -0.506
COc1ccc(OC)c(NC(=O)C2CC(=O)N(c3ccc(Br)cc3)C2)c1 (configuration not stated) | 3.63 (active)
O=C(NCC(=O)N(c1ccccc1)C(C(=O)NC1CCCC1)c1ccncc1)c1ccco1 (configuration not stated) | -0.115
CN1CCN(C(=O)c2ccccc2N(Cc2ccccc2)S(=O)(=O)c2ccccc2)CC1 | -0.185
Cc1cccc(C(=O)NNC(=O)C(=O)NC(C)(C)C)c1 | 2.45
Cc1cnc(C(=O)Nc2cc(S(=O)(=O)N3CCOCC3)ccc2N2CCN(C)CC2)cn1 | 0.0173
Cc1cc(C(=O)N2CCN(c3ccccc3)CC2)no1 | 0.106
O=C(Nc1ccccc1)Nc1ccc(C(=O)N2CCOCC2)cc1 | -0.0267
CC(=C1C(=O)c2ccccc2C1=O)N1CCN(C/C=C/c2ccccc2)CC1 | 2.04
COC(=O)CCC(=O)Nc1ccc(C)cc1OC(=O)CCC(=O)OC | 0.273
Cc1c(NC(=O)C(C)Sc2nnc(-c3ccccc3)o2)c(=O)n(-c2ccccc2)n1C (configuration not stated) | -0.308
C=CCn1c(Cc2csc(N)n2)nnc1SCC(=O)Nc1ccc(C(=O)OCC)cc1 | -2.2
CCc1nnc(NC(=O)CSc2nc(-c3ccccc3)cc(-c3ccc(F)cc3)c2C#N)s1 | -0.163
O=C(CC1NC2CCCCC2NC1=O)Nc1cccc(C(F)(F)F)c1 (configuration not stated) | 0.497
Cc1csc(SCC(=O)NCc2cccs2)n1 | 0.824
Cc1c(NC(=O)c2cnn3c(C(F)(F)F)cc(-c4ccco4)nc23)c(=O)n(-c2ccccc2)n1C | 0.95
CCN1CCCC1Cn1cnc2c([nH]c3cc(OC)ccc32)c1=O (configuration not stated) | -0.271
Cc1ccsc1C(=O)OCC(=O)N1CC(=O)Nc2ccccc21 | -0.081

Structure (SMILES) | z-score
COc1ccc(C2(CNC(C)=O)CCOCC2)cc1OC | 0.1
COc1cccc(NC(=O)CCSc2ccc3ccccc3n2)c1 | -0.0656
Cc1ccc(-c2cc(C(=O)NCc3cnn(C)c3C)c3cc(Br)ccc3n2)cc1 | -0.453
O=C(Nc1nc(=O)c2ccccc2s1)c1ccc(F)cc1 | 16.3 (active)
CCCCn1c(Nc2ccccc2)nc2ccccc21 | 0.15
O=C1CN(C(=O)CSc2nc3ccccc3n2CCc2ccccc2)c2ccccc2N1 | -0.346
COc1ccc(OC)c(N(CC(=O)Nc2cccnc2)S(=O)(=O)c2ccccc2)c1 | -0.398
Cc1ccc2c(c1)N(Cc1ccncc1)C(=O)C(C)O2 (configuration not stated) | 0.33
Cc1cc(NC(=O)Nc2ccccc2)n(-c2ccccc2)n1 | 10.5 (active)
CCC(C(=O)NC1CCCC1)N(C(=O)Cn1nnc(-c2ccc(C)cc2)n1)C1CCCC1 (configuration not stated) | -0.114
O=C(Cc1nc(=O)c2ccccc2s1)Nc1ccccc1 | -0.368
CN(C)C(=O)CSc1cccc2cccnc12 | 7 (active)
CN(CC(O)COc1ccc(OCC(O)CN(C)C2CCCCC2)cc1)C1CCCCC1 (configuration not stated) | 1.64
C/C(=N\NC(=S)NCc1ccccc1)c1ccc(Cl)cc1 | 0.101
CC(=O)c1ccc(Cc2ncc(C(F)(F)F)cc2Cl)s1 | -0.823
COc1ccc(NC(=O)c2cc(Cl)ccc2NC(=O)c2ccco2)c(OC)c1 | 0.354
COc1ccc(NC(=O)CSc2nnc(Cc3cccn3C)n2-c2ccc(C)cc2)cc1OC | 2.03
Cc1cc2ccccc2c(=O)n1CC(=O)NCC1COc2ccccc2O1 (configuration not stated) | 0.0188
COc1ccc(Nc2nc(N3CCCC3)nc(N3CCCC3)n2)c(OC)c1 | 0.55
CCN(CC)CCCNC(=O)c1cc(-c2cccc(Cl)c2)on1 | 2.64
O=C(NC(=S)N1CCCc2ccccc21)c1ccc(Cl)cc1 | 15.6 (active)

Structure (SMILES) | z-score
O=C(CSc1ccc(-c2ccc(F)cc2)nn1)N1CCN(c2ccccc2)CC1 | -0.139
O=C(Nc1cccc(Cl)c1)Nc1ccc(Cl)cn1 | 0.563
CCN1CCN(CCCCSc2ccccc2)CC1 | -0.152
COc1cc(NC(=O)CN(C)S(=O)(=O)c2ccc3c(c2)CCC(=O)N3)cc(OC)c1 | -0.176
Cc1ccc(-c2n[nH]c(=S)n2/N=C/c2cccn2C)cc1 | 1.02
CCN(CC)c1nc2nonc2nc1N(CC)CC | 2.53
CC(Oc1ccc(Cl)cc1Cl)C(=O)NN=C1CCN(C)CC1 (configuration not stated) | -0.0448
O=C(CSc1cccc2cccc(Cl)c12)NCc1cccs1 | 3.5 (active)
CS(=O)(=O)N1CCN(c2ccccc2NC(=O)c2ccco2)CC1 | -0.175
CCN(CC)C(=O)N1c2ccccc2C=Cc2ccccc21 | -0.214
Cc1c(NC(=O)CSc2ccccn2)c(=O)n(-c2ccccc2)n1C | -0.147
Fc1ccc2nc(Nc3nc4cc5c(cc4s3)OCCO5)sc2c1 | -0.101
Cc1ccccc1OCC(=O)N1N=C(C(F)(F)F)CC1(O)C(C)(C)C (configuration not stated) | 1.61
CSc1nc(Sc2ccc(Cl)cc2)c2ccccc2n1 | 0.0499
O=C(/C=C/c1cccc([N+](=O)[O-])c1)NCCSc1ccccc1 | -0.3
Cc1cc(C(=O)CSc2nc3ccccc3o2)c(C)n1CC1CCCO1 (configuration not stated) | -0.415
CN(C)C(=O)C(=O)c1cccn1-c1ccccc1C#N | 0.429
COc1cc(SC)ccc1C(=O)N(C)Cc1ccccc1 | 0.253
CCOc1cc(/C=N\NC(=O)c2ccc(NC(=O)CC)cc2)ccc1OC(=O)c1ccccc1 | -0.103
